{"source": "the supplement of paper PMC8728848", "binders": {"B1": {"name": "Gal 10 (Homo sapiens), Q05315 (protein)", "chain": "MSLLPVPYTEAASLSTGSTVTIKGRPLVCFLNEPYLQVDFHTEMKEESDIVFHFQVCFGRRVVMNSREYGAWKQQVESKNMPFQDGQEFELSISVLPDKYQVMVNGQSSYTFDHRIKPEAVKMVQVWRDISLTKFNVSYLKR"}}, "assay_in_all_cases": "glycan array binding signal (z-score within array); higher = stronger binding", "conditions_in_all_cases": "glycan notation: IUPAC condensed, linker removed", "key": {"[1]": {"target": "Fuc(a1-2)Gal(b1-3)[Fuc(a1-4)]GlcNAc(b1-2)Man(a1-3)[Fuc(a1-2)Gal(b1-3)[Fuc(a1-4)]GlcNAc(b1-2)Man(a1-3)]Man(b1-4)GlcNAc(b1-4)GlcNAc", "outline": "(§1)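 From the Consortium for Functional Glycomics database, 3228 arrays were curated, keeping only those whose protein sequence was available. Binding is given as a within-array Z-score averaged across arrays sharing a protein sequence and across linkers. Negative Z-scores can be read as non-binding.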"}, "[2]": {"target": "Fuc(a1-2)Gal(b1-3)[Fuc(a1-4)]GlcNAc(b1-2)Man(a1-6)[Fuc(a1-2)Gal(b1-3)[Fuc(a1-4)]GlcNAc(b1-2)Man(a1-3)]Man(b1-4)GlcNAc(b1-4)[Fuc(a1-6)]GlcNAc", "outline": "as §1"}, "[3]": {"target": "Fuc(a1-2)Gal(b1-4)GlcNAc(b1-3)Gal(b1-4)GlcNAc(b1-3)Gal(b1-4)GlcNAc", "outline": "as §1"}, "[4]": {"target": "Fuc(a1-2)Gal(b1-4)[Fuc(a1-3)]GlcNAc(b1-2)Man(a1-3)[Fuc(a1-2)Gal(b1-4)[Fuc(a1-3)]GlcNAc(b1-2)Man(a1-6)]Man(b1-4)GlcNAc(b1-4)[Fuc(a1-6)]GlcNAc", "outline": "as §1"}, "[5]": {"target": "Fuc(a1-2)Gal(b1-4)[Fuc(a1-3)]GlcNAc(b1-3)Gal(b1-4)[Fuc(a1-3)]GlcNAc", "outline": "as §1"}, "[6]": {"target": "Fuc(a1-2)Gal(b1-4)[Fuc(a1-3)]GlcNAc(b1-3)GalNAc", "outline": "as §1"}, "[7]": {"target": "Fuc(a1-2)Gal6S(b1-3)GlcNAc6S", "outline": "as §1"}, "[8]": {"target": "Fuc(a1-2)[Gal(a1-3)]Gal(b1-4)GlcNAc(b1-3)GalNAc", "outline": "as §1"}, "[9]": {"target": "Fuc(a1-2)[Gal(a1-3)]Gal(b1-4)GlcNAc(b1-6)GalNAc", "outline": "as §1"}, "[10]": {"target": "Fuc(a1-2)[GalNAc(a1-3)]Gal(b1-3)GlcNAc(b1-3)GalNAc", "outline": "as §1"}, "[11]": {"target": "Fuc(a1-2)[GalNAc(a1-3)]Gal(b1-4)GlcNAc(b1-3)Gal(b1-4)GlcNAc", "outline": "as §1"}, "[12]": {"target": "Fuc(a1-2)[GalNAc(a1-3)]Gal(b1-4)GlcNAc(b1-3)[Fuc(a1-2)[GalNAc(a1-3)]Gal(b1-4)GlcNAc(b1-6)]GalNAc", "outline": "as §1"}, "Fuc(b1-3)GlcNAc": {"target": "Fuc(b1-3)GlcNAc", "outline": "as §1"}, "Gal(a1-3)Gal(b1-3)GlcNAc": {"target": "Gal(a1-3)Gal(b1-3)GlcNAc", "outline": "as §1"}, "[13]": {"target": "Gal(a1-3)Gal(b1-3)[Fuc(a1-4)]GlcNAc(b1-2)Man(a1-3)[Gal(a1-3)Gal(b1-3)[Fuc(a1-4)]GlcNAc(b1-2)Man(a1-6)]Man(b1-4)GlcNAc(b1-4)GlcNAc", "outline": "as §1"}, "Gal(a1-3)Gal(b1-4)GlcNAc": {"target": "Gal(a1-3)Gal(b1-4)GlcNAc", "outline": "as §1"}, "[14]": {"target": "Gal(a1-4)Gal(b1-4)GlcNAc(b1-3)Gal(b1-4)Glc", "outline": "as §1"}, "[15]": {"target": "Gal(b1-3)Gal(b1-4)GlcNAc(b1-2)Man(a1-3)[Gal(b1-3)Gal(b1-4)GlcNAc(b1-2)Man(a1-6)]Man(b1-4)GlcNAc(b1-4)GlcNAc", "outline": "as §1"}, "Gal(b1-3)GalNAc": {"target": "Gal(b1-3)GalNAc", "outline": "as §1"}, "[16]": {"target": "Gal(b1-3)GalNAc(b1-3)Gal(a1-4)Gal(b1-4)Glc", "outline": "as §1"}, "Gal(b1-4)Glc6S": {"target": "Gal(b1-4)Glc6S", "outline": "as §1"}, "[17]": {"target": "Gal(b1-4)GlcNAc(b1-2)[Gal(b1-4)GlcNAc(b1-4)]Man(a1-3)[GlcNAc(b1-4)][Gal(b1-4)GlcNAc(b1-2)Man(a1-6)]Man(b1-4)GlcNAc(b1-4)GlcNAc", "outline": "as §1"}, "[18]": {"target": "Gal(b1-4)GlcNAc(b1-3)Gal(b1-4)GlcNAc(b1-2)[Gal(b1-4)GlcNAc(b1-3)Gal(b1-4)GlcNAc(b1-6)]Man(a1-6)[Gal(b1-4)GlcNAc(b1-3)Gal(b1-4)GlcNAc(b1-2)Man(a1-3)]Man(b1-4)GlcNAc(b1-4)[Fuc(a1-6)]GlcNAc", "outline": "as §1"}, "[19]": {"target": "Gal(b1-4)GlcNAc(b1-3)Gal(b1-4)GlcNAc(b1-3)Gal(b1-4)GlcNAc(b1-2)[Gal(b1-4)GlcNAc(b1-3)Gal(b1-4)GlcNAc(b1-3)Gal(b1-4)GlcNAc(b1-6)]Man(a1-6)[Gal(b1-4)GlcNAc(b1-3)Gal(b1-4)GlcNAc(b1-3)Gal(b1-4)GlcNAc(b1-2)Man(a1-3)]Man(b1-4)GlcNAc(b1-4)[Fuc(a1-6)]GlcNAc", "outline": "as §1"}, "[20]": {"target": "Gal(b1-4)GlcNAc(b1-3)Gal(b1-4)GlcNAc(b1-3)Gal(b1-4)GlcNAc(b1-3)Gal(b1-4)GlcNAc(b1-3)Gal(b1-4)GlcNAc(b1-2)Man(a1-3)[Gal(b1-4)GlcNAc(b1-3)Gal(b1-4)GlcNAc(b1-3)Gal(b1-4)GlcNAc(b1-3)Gal(b1-4)GlcNAc(b1-3)Gal(b1-4)GlcNAc(b1-2)Man(a1-6)]Man(b1-4)GlcNAc(b1-4)GlcNAc", "outline": "as §1"}, "[21]": {"target": "Gal(b1-4)GlcNAc(b1-3)Gal(b1-4)GlcNAc(b1-6)[Gal(b1-3)]GalNAc", "outline": "as §1"}, "Gal3S(b1-3)GalNAc": {"target": "Gal3S(b1-3)GalNAc", "outline": "as §1"}, "Gal3S(b1-4)Glc6S": {"target": "Gal3S(b1-4)Glc6S", "outline": "as §1"}, "[22]": {"target": "Gal3S(b1-4)[Fuc(a1-3)]GlcNAc", "outline": "as §1"}, "Gal4S(b1-4)GlcNAc": {"target": "Gal4S(b1-4)GlcNAc", "outline": "as §1"}}, "note": "Shown is part of a subset that was picked to be rich in the strongest signals."}
{"binder": "B1", "values": [{"measurement": "glycan array binding signal (z-score)", "setting": "[1]", "result": 0.078}, {"measurement": "glycan array binding signal (z-score)", "setting": "[2]", "result": 0.81}, {"measurement": "glycan array binding signal (z-score)", "setting": "[3]", "result": -0.692}, {"measurement": "glycan array binding signal (z-score)", "setting": "[4]", "result": -0.642}, {"measurement": "glycan array binding signal (z-score)", "setting": "[5]", "result": -1.35}, {"measurement": "glycan array binding signal (z-score)", "setting": "[6]", "result": 2.13}, {"measurement": "glycan array binding signal (z-score)", "setting": "[7]", "result": 0.571}, {"measurement": "glycan array binding signal (z-score)", "setting": "[8]", "result": -0.339}, {"measurement": "glycan array binding signal (z-score)", "setting": "[9]", "result": 1.28}, {"measurement": "glycan array binding signal (z-score)", "setting": "[10]", "result": 0.64}, {"measurement": "glycan array binding signal (z-score)", "setting": "[11]", "result": -0.116}, {"measurement": "glycan array binding signal (z-score)", "setting": "[12]", "result": 3.88}, {"measurement": "glycan array binding signal (z-score)", "setting": "Fuc(b1-3)GlcNAc", "result": 0.585}, {"measurement": "glycan array binding signal (z-score)", "setting": "Gal(a1-3)Gal(b1-3)GlcNAc", "result": -0.317}, {"measurement": "glycan array binding signal (z-score)", "setting": "[13]", "result": 0.703}, {"measurement": "glycan array binding signal (z-score)", "setting": "Gal(a1-3)Gal(b1-4)GlcNAc", "result": 0.105}, {"measurement": "glycan array binding signal (z-score)", "setting": "[14]", "result": -0.109}, {"measurement": "glycan array binding signal (z-score)", "setting": "[15]", "result": -0.754}, {"measurement": "glycan array binding signal (z-score)", "setting": "Gal(b1-3)GalNAc", "result": 0.117}, {"measurement": "glycan array binding signal (z-score)", "setting": "[16]", "result": -0.196}, {"measurement": "glycan array binding signal (z-score)", "setting": "Gal(b1-4)Glc6S", "result": -0.347}, {"measurement": "glycan array binding signal (z-score)", "setting": "[17]", "result": -0.708}, {"measurement": "glycan array binding signal (z-score)", "setting": "[18]", "result": 2.23}, {"measurement": "glycan array binding signal (z-score)", "setting": "[19]", "result": 5.64}, {"measurement": "glycan array binding signal (z-score)", "setting": "[20]", "result": 3.23}, {"measurement": "glycan array binding signal (z-score)", "setting": "[21]", "result": 3.3}, {"measurement": "glycan array binding signal (z-score)", "setting": "Gal3S(b1-3)GalNAc", "result": -0.157}, {"measurement": "glycan array binding signal (z-score)", "setting": "Gal3S(b1-4)Glc6S", "result": 0.08}, {"measurement": "glycan array binding signal (z-score)", "setting": "[22]", "result": -0.495}, {"measurement": "glycan array binding signal (z-score)", "setting": "Gal4S(b1-4)GlcNAc", "result": -0.269}]}
